In PubChem BioAssay one finds composite z-score and z-score data, which are given here for five compounds.

SMILES strings stand for the structures. Calls of active or inactive are those of the source. Unless noted, the rule behind the calls is not given here.

Test [1] in a line: compounds binding Alexa647 anti-His antibody – biochemical, small-molecule microarray, 635 nm fluorescence, artefact control for SMM control protein annotation, primary screen (AID 1128).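 Note: score merges feature fluorescence with signal-to-noise for each printed compound spot.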 As to conditions: higher = more signal.
For test [2], the system named is Human papillomavirus type 1a E7 protein (residues 1-88). The experiment in a line: HPV1a E7 small-molecule binders, primary screen, biochemical, small-molecule microarray, residues 1-88, 635 nm (AID 1129). Conditions: small-molecule microarray binding, fluorescence 635 nm; higher = more signal.
In test [3] the target is Focal adhesion kinase 1 (Homo sapiens) (UniProt Q05397). The experiment in a line: PTK2 protein binding on printed compound slides – biochemical, small-molecule microarray, 635/667 nm fluorescence, BSA, DTT, primary screen (AID 1130).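 Note: composite of spot emission at 667 nm and signal to noise over triplicate slides.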 Conditions: 635 nm fluorescence, higher = more signal.
Sequence of Focal adhesion kinase 1 (Homo sapiens) (Q05397 whole entry, looked up): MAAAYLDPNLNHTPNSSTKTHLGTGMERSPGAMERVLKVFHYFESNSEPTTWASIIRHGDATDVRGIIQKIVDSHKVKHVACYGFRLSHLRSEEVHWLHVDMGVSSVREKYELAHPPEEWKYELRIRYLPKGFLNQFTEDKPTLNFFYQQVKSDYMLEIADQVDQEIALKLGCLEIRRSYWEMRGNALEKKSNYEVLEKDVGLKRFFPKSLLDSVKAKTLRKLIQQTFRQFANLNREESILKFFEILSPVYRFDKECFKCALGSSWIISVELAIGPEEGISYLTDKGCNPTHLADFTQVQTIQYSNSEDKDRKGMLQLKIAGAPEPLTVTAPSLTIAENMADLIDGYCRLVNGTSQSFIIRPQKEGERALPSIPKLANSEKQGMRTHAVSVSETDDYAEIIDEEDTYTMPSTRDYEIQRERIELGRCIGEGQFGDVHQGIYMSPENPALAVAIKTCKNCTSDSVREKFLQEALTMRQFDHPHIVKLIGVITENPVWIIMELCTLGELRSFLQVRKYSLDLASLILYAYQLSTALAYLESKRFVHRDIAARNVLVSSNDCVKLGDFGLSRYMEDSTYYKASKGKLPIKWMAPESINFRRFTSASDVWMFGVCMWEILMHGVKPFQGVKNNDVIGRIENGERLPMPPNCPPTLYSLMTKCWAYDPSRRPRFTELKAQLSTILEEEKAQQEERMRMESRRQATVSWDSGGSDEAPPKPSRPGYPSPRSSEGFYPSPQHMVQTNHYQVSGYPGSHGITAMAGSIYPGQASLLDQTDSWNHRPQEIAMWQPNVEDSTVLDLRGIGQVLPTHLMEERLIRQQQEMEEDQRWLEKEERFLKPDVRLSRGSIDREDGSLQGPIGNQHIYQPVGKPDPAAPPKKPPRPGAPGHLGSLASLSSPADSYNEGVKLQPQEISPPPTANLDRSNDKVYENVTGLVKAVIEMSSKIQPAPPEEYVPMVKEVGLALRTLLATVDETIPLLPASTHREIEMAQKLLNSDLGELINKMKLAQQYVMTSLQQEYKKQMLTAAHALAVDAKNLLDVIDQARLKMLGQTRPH
Test [4] concerns Fibrinogen (Alexa647-labelled). The experiment in a line: Alexa647-fibrinogen binding to printed small molecules – biochemical, small-molecule microarray, 635/667 nm fluorescence, artefact control for SMM control-protein annotation, profiling panel (AID 1131).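 Note: z-score merges 667 nm fluorescence with per-spot signal-to-noise over triplicate slides.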 As to conditions: fibrinogen-A647 binding fluorescence, higher = more signal.
The target in test [5] is Follistatin (Homo sapiens) (UniProt P19883). Description: FST protein binding to printed compounds – biochemical, small-molecule microarray, 635/667 nm fluorescence, primary screen (AID 1132). As to conditions: 635 nm fluorescence, higher = more signal.
Sequence of Follistatin (Homo sapiens) (P19883 whole entry, looked up): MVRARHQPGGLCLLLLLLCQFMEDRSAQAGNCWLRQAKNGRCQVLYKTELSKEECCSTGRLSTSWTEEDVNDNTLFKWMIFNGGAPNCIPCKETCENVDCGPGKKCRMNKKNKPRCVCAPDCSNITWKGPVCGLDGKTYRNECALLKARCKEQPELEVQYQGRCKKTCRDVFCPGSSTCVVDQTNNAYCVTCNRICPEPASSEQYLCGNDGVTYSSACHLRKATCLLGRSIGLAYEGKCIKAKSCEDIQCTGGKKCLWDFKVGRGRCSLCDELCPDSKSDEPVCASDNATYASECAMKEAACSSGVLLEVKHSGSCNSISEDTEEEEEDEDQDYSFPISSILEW
Test [6] addresses Fibroblast growth factor 2 (Homo sapiens) (UniProt P09038). Description: basic fibroblast growth factor binding to printed compounds – biochemical, small-molecule microarray, 635/667 nm fluorescence, primary screen (AID 1133). Conditions: FGF2, fluorescence 635/667, higher = more signal.
Test [7] is described as follows: JC-1 mitochondrial potential readout, lung cancer cells – cell-based, A549, JC-1 fluorescence, basal, 24 h, 100 nL, profiling panel (AID 1138).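 Note: A549 lung adenocarcinoma cells under basal conditions with no added stimulus; test concentration not given here.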 Conditions: higher = more signal.
The subject of another test is Lefty1. The experiment in a line: Lefty1 protein binding to printed compounds – biochemical, small-molecule microarray, 635/667 nm fluorescence, primary screen (AID 1139). As to conditions: fluorescence 635/667, higher = more signal.
For test [8], the system named is wheat germ agglutinin (Triticum aestivum), Alexa647-labelled. Description: Alexa647-WGA lectin binding to printed small molecules – biochemical, small-molecule microarray, 635/667 nm fluorescence, artefact control for SMM control-protein annotation, profiling panel (AID 1140).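 Note: score merges 667 nm feature emission with signal to noise over triplicate slides.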 Conditions: WGA-A647 binding, 635 nm fluorescence, higher = more signal.
Test [9] has as its target Luciferin 4-monooxygenase (Photinus pyralis) (UniProt P08659). Description: inhibition of purified Photinus pyralis luciferase – biochemical, luminescence, purified enzyme, 2006 set, primary screen (AID 1141).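 Note: cell-free assay with purified firefly luciferase at 100 ng per well in PBS; test concentration not given here.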 As to conditions: purified firefly luciferase, SteadyGlo luminescence, 30 min; higher = more signal, called active from +8 up or from −8 down.
The test system of test [10] is Wnt5a (protein binding on small-molecule microarray). Description: small molecules binding Wnt5a protein – biophysical, small-molecule microarray, 635/667 nm fluorescence, primary screen (AID 1142).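 Note: fluorescence read at 667 nm with signal to noise per printed feature.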 As to conditions: 635 nm fluorescence, higher = more signal.
Test [11] is described as follows: ATP-based viability of Huh7 replicon cells – cell-based, CellTiter-Glo luminescence, basal, 48 h, cytotoxicity control for HCV replication inhibitor project, primary screen (AID 1143).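 Note: Huh7 hepatoma cells carrying a hepatitis C replication reporter with no stimulus; test concentration not given here.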 Conditions: higher = more signal, called active from +8 up or from −8 down. In general terms: In antiviral work, replicon cells carry a viral genome segment that copies itself.
Test [12] can be described thus: Pseudomonas biofilm growth suppression – PAO1 strain, BacTiter-Glo luminescence, LB-PBS, primary screen (AID 1144). As to conditions: P. aeruginosa PAO1 biofilm, 12 h, higher = more signal.
The nature of test [13]: basal CRE-LacZ reporter activity in PC12 – cell-based, unstimulated, primary screen (AID 1145). As to conditions: no forskolin, luminescence, 4.5 h, higher = more signal, called active from +8 up or from −8 down.
Test [14] in a line: forskolin-driven CRE-LacZ activity in PC12 – cell-based, CRE-LacZ reporter, forskolin-stimulated, primary screen (AID 1146).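 Note: PC12 cells with 6xCRE LacZ reporter stimulated by forskolin 10 µM; beta-galactosidase reporter signal reflecting CREB driven transcription.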 Conditions: luminescence, 4.5 h, higher = more signal, called active from +8 up or from −8 down.
Test [15] concerns the target Streptavidin (Streptomyces avidinii) (UniProt P22629). The experiment in a line: compounds binding control protein streptavidin – biophysical, small-molecule microarray, 635/667 nm fluorescence, artefact control for SMM compound annotation, primary screen (AID 1147).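 Note: signal reflects streptavidin binding to arrayed compounds as a control protein.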 Conditions: higher = more signal.
Test [16] is described as follows: probe aInhba binding on compound microarray – biochemical, small-molecule microarray, 635/667 nm fluorescence, primary screen (AID 1148).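 Note: score merges 667nm spot fluorescence with signal-to-noise for antibody binding to printed compounds.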 Conditions: higher = more signal.
Test [17] has as its target Torsin-1A (Homo sapiens) (UniProt O14656). The experiment in a line: TOR1A wild-type binding on microarray – cell lysate, small-molecule microarray, lysate, 635/667 nm, primary screen (AID 1149). As to conditions: COS7 hTOR1A-WT lysate, 635 nm fluorescence, higher = more signal.
Test [18] shares this target. The experiment in a line: torsin A mutant lysate binding on microarrays – cell lysate, small-molecule microarray, COS7 lysate, 635/667 nm fluorescence, primary screen (AID 1150).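 Note: score pools 667 nm emission and signal to noise measuring lysate protein binding.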 Conditions: COS7 hTOR1A mutant lysate, 635 nm fluorescence, higher = more signal.
In test [19] the test system is Sonic hedgehog protein (Shh). The experiment in a line: Sonic hedgehog microarray binding compounds – biochemical, small-molecule microarray, 635/667 nm fluorescence, primary screen (AID 1151).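 Note: Shh protein binding to compounds spotted on small-molecule microarray slides; score combines spot fluorescence intensity with signal-to-noise across triplicate slides.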 Conditions: 635 nm fluorescence, higher = more signal.

Sequence of Streptavidin (Streptomyces avidinii) (P22629 whole entry, looked up): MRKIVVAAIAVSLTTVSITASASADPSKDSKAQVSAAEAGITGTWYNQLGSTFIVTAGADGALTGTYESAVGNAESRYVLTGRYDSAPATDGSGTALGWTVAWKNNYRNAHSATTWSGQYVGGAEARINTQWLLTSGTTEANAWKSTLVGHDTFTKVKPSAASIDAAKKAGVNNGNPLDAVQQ
Sequence of Torsin-1A (Homo sapiens) (O14656 whole entry, looked up): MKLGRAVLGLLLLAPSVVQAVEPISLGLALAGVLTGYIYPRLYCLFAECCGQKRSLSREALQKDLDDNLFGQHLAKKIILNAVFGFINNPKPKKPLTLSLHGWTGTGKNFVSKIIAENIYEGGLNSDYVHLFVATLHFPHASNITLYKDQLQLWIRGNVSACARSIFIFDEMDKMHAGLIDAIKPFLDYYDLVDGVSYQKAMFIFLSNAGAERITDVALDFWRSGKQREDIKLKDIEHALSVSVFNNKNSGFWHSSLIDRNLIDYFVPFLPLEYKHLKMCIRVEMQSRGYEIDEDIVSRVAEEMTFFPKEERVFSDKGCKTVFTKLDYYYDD
Sequence of Luciferin 4-monooxygenase (Photinus pyralis) (P08659 whole entry, looked up): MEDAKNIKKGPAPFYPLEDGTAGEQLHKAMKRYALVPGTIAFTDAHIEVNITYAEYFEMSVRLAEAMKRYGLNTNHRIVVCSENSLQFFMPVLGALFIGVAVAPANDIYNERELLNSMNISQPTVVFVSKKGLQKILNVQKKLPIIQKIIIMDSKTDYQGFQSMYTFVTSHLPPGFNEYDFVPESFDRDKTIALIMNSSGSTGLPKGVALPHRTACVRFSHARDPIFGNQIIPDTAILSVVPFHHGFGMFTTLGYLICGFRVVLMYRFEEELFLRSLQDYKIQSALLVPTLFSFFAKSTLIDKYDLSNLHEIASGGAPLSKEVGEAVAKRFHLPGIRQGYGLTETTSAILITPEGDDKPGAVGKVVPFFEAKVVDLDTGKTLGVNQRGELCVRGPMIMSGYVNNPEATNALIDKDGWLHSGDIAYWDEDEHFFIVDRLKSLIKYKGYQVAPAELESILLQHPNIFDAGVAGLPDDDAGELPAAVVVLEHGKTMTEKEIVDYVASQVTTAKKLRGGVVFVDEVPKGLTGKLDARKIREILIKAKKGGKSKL
Sequence of Fibroblast growth factor 2 (Homo sapiens) (P09038 whole entry, looked up): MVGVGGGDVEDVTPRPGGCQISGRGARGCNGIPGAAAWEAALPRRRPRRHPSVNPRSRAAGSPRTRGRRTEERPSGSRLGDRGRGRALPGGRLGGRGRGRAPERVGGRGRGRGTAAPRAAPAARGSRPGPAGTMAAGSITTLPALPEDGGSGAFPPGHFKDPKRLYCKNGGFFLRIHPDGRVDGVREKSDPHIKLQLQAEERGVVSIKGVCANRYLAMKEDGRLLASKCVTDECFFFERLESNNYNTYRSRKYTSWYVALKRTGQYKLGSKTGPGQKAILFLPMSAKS

`C=C[C@@H](C)[C@H](O)c1ccc(OCCO)cc1`: the composite z-score in test [1] was 0.0123; in [2], -0.535; in test [3], -0.232; in test [4], -1.82; in test [5], -0.808; in [6], -0.994. Besides, the composite z-score with Lefty1 is -1.19; in test [8], -0.858; in test [10] it was -0.872; in [15], -1.83; in test [16], -0.263; with Torsin-1A (Homo sapiens) [17] it was -3.14. Also, the composite z-score was -1.86 with Torsin-1A (Homo sapiens) [18] and -0.509 in [19]. In addition, the z-score in test [7] is 0.41; in test [9], -15.8 (active); in [11], -0.104 (inactive); in [12] it was -0.307 (inactive); in [13] it was 0.166 (inactive); in [14], -0.049 (inactive).
Take `CN(C)CCCC[C@@H]1NC(=O)[C@@H]2C[C@H](C(=O)O)[C@H](c3cccc(OCCO)c3)N2C1=O`: the composite z-score in test [1] is 1.22; in test [2], -0.544; in test [3], -0.335; in [4] it was 0.438; in [5], 0.072; in [6], 1.17. Moreover, the composite z-score in the test with Lefty1 is -0.528; in test [8] it was -0.138; in test [10], 0.471; in [15] it was -0.634; in [16], -0.258; in the test with Torsin-1A (Homo sapiens) [17] it was -0.0975. In addition, the figures for the composite z-score (with Torsin-1A (Homo sapiens) [18]; in test [19]) were -0.0752 and 0.212, respectively. Besides, the z-score in test [7] was 0.0092; in test [9] it was -0.836 (inactive); in test [11] it was -0.37 (inactive); in [12] it was -0.965 (inactive); in test [13], 1.11 (inactive); in test [14], 0.664 (inactive).
In the case of `C=C(C)[C@@H]1CC=C(C(O)C2C=CC3C(=O)N(c4ccccc4)C(=O)C3N2Nc2ccc(C#N)cc2)CC1` (stereo not given in full), the composite z-score in test [1] was 0.526; in [2], 1.26; in test [3], 0.423; in test [4], 0.999; in test [5], 1.25; in test [6], 0.13. The composite z-score with Lefty1 amounted to 0.0839; in test [8], 1.32; in test [10], 0.335; in [15], 1.48; in test [16] it was 0.361; with Torsin-1A (Homo sapiens) [17], 0.202. The composite z-score with Torsin-1A (Homo sapiens) [18] was 0.454; in [19], -0.0706. Moreover, the z-score in test [7] is -0.517; in [9], -0.251 (inactive); in [11] it was -0.133 (inactive); in [12] it was -1.68 (inactive); in test [13], 0.433 (inactive); in test [14], -0.345 (inactive).
For `COC(=O)[C@@]1(Cc2ccccc2CN=[N+]=[N-])N=C(c2ccc(OCCCO)cc2)O[C@H]1c1ccccc1CN=[N+]=[N-]`, the composite z-score was -0.242 in [1]; 0.113 in test [2]; -0.198 in test [3]; -0.819 in test [4]; -0.261 in [5]; -0.167 in test [6]. Moreover, the composite z-score in the test on Lefty1 was -1.09; in [8] it was 0.495; in test [10], 1.25; in test [15] it was -0.754; in [16] it was -0.154; in the test with Torsin-1A (Homo sapiens) [17], -2.13. In addition, the composite z-score with Torsin-1A (Homo sapiens) [18] is 0.0755; in test [19], -0.427. The z-score in [7] was -0.546; in test [9] it was -2.23 (inactive); in test [11], -4.34 (inactive); in [12], -0.166 (inactive); in test [13], 1.75 (inactive); in [14] it was -0.547 (inactive).
In the case of `CCOC(=O)C=Cc1cc(F)ccc1O`, the composite z-score in test [1] was 0.354; in [2] it was -0.166; in test [3], 0.727; in test [4], -0.333; in test [5], 0.0875; in [6], 0.0013. Also, the composite z-score was -0.471 with Lefty1; 0.0203 in test [8]; 0.139 in test [10]; 0.761 in [15]; 0.0705 in [16]; 0.165 with Torsin-1A (Homo sapiens) [17]. Further, the composite z-score with Torsin-1A (Homo sapiens) [18] was 0.448; in test [19], -0.587. In addition, the z-score in test [7] is -1.8; in test [9], 0.701 (inactive); in [11], -4.58 (inactive); in test [12], -0.557 (inactive); in test [13], 0.276 (inactive); in test [14] it was -0.804 (inactive).
